# High-throughput results deposited in PubChem by National Center for Advancing Translational Sciences (NCATS).
# Rows were chosen to be rich in hits. Some 3.8% of all compounds tested hit in one or more screens of this group.
# HepG2 tox-1: counter-screen for TGF-b inhibitors: cytotoxicity in HepG2 cells; Potency, µM (highest dose often 46.1 µM), inactives show top-dose activity change, negative = cytotoxicity, usual class: cytotoxic; 410,000 tested, 0.76% active; HepG2 CAGA-GFP viability, ATP luminescence, 18 h
#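 CellTiter-Glo luminescence gave cytotoxicity after 18 hours at 37 degrees C. The cells were HepG2 CAGA-GFP in 1% FBS DMEM, stimulated with 500 pg/mL TGF-beta after compound addition. %Activity was normalised to no-cell wells (complete cell-killing) and DMSO (no toxicity), and curves were fitted and classified.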
# ATXN2 expr inh: inhibitors of ATXN2 expression. HEK-293 ATXN2-luciferase reporter, luminescence, 24 h. Potency, µM (series often up to 57 µM), for inactives: top-dose activity change, negative = inhibition, hits mostly inhibitors. 360,000 tested, 0.72% active. AID 1745845; note: % is set by controls: 0 for no effect and ±100 for the full control effect; nearly all actives have a fitted effect of over 55% in size
#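 ATXN2-luciferase reporter cells (luciferase flanked by upstream and downstream ATXN2 gene portions) were treated 24 h at 37 °C with compounds at up to 57 uM. SteadyGlo luminescence gave expression; GF-AFC fluorescence gave viability.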
# A549 tox: counter-screen for Nrf2 inhibitors: cytotoxicity in A549 cells | 390,000 tested, 0.16% active | Potency, µM (top dose mostly 46 µM), for the others: at the top dose activity change, negative = cytotoxicity, actives largely listed as inhibitors | A549 ARE-Fluc cells, CellTiter-Fluor viability, 18-24 h; note: % is set by controls: 0 for no effect and ±100 for the full control effect
#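 A549 ARE_Fluc cells in 5% FBS OPTI-MEM were exposed to compounds in concentration-response for 18-24 h at 37 deg C. Viability was read by CellTiter-Fluor fluorescence (Ex 405/Em 525) after 30 min, before the luciferase read.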
# TGFb SMAD3 inh: TGF-b pathway inhibition; HepG2 CAGA-GFP TGF-b/SMAD3 reporter, GFP fluorescence, 18 h; TGF-beta stimulated, 500 pg/mL final; AID 588855; 410,000 tested, 1.2% active; Potency, µM (series often up to 46.1 µM), without a hit: at the highest dose activity, negative = inhibition, usual class: inhibitors; note: % is set by controls: 0 for no effect and ±100 for the full control effect; nearly all actives have a fitted effect of over 65% in size
#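 HEPG2 CAGA-GFP cells (1000/well, DMEM with 1% FBS) were pre-incubated 2 h at 37 degrees C, given compound by pin tool, then stimulated with TGF-beta at 500 pg/mL final for 18 h before per-cell GFP fluorescence imaging.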
# S2 tox: reduces viability in counter-screen for ATXN expression inhibitors | S2 cells (HEK-293 line with an ATXN2-luciferase reporter) viability, CellTiter-Fluor protease fluorescence, 24 h | Potency, µM (doses to about 56.7 µM), hits mostly cytotoxic | 400,000 tested, 0.49% active; note: nearly all actives have a fitted effect of over 40% in size
# Nrf2 block: inhibitors of Nrf2 signaling; A549 ARE-Fluc reporter, luciferase luminescence, 18-24 h; Potency, µM (titrated, usually from 46 µM), for the others: at the top dose activity change, negative = inhibition, actives largely listed as inhibitors; 360,000 tested, 2.1% active; AID 504444; note: % is set by controls: 0 for no effect and ±100 for the full control effect; nearly all actives have a fitted effect of over 60% in size
#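 Cells were seeded and rested 2 h, then exposed to compounds for 18-24 h. CellTiter-Fluor was read first as a viability measure. BugLite was added 15 min before the final luminescent read of ARE-luciferase activity in A549 cells.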
# TGFb CAGA inh: TGF-b pathway inhibition, cherry-pick retest. shares compounds with TGFb SMAD3 inh. HepG2 CAGA-GFP TGF-b reporter, GFP fluorescence, 18 h; cells stimulated with TGF-beta, 500 pg/mL. Potency, µM (titrated, usually from 46.1 µM), without a hit: at the highest dose activity, negative = inhibition, most hits filed as inhibitors. 1,600 tested, 63% active. AID 720534; note: % is set by controls: 0 for no effect and ±100 for the full control effect; nearly all actives have a fitted effect of over 65% in size
# HepG2 tox-2: toxic to HepG2 cells in TGF-b counterscreen; AID 720535; shares compounds with TGFb SMAD3 inh; 1,600 tested, 27% active; Potency, µM (series often up to 46.1 µM), without a hit: at the top dose activity, negative = cytotoxicity, most hits filed as inhibitors; HepG2 CAGA-GFP viability, ATP luminescence, 18 h; cells stimulated with TGF-beta, 500 pg/mL; note: % is set by controls: 0 for no effect and ±100 for the full control effect; nearly all actives have a fitted effect of over 70% in size
# TGFb CCL64 inh: blocks TGF-b signaling in CCL64 reporter cells | shares compounds with TGFb SMAD3 inh | Potency, µM (highest dose often 46.1 µM), for inactives: at the highest dose activity, negative = inhibition, actives largely listed as inhibitors | 1,600 tested, 41% active | CCL64 CAGA-GFP reporter, TGF-b stimulated, GFP fluorescence, 18 h; note: nearly all actives have a fitted effect of over 65% in size
# TGFb COP inh: blocks TGF-b signaling in HepG2 COP reporter | shares compounds with TGFb SMAD3 inh | HepG2 COP-GFP TGF-b reporter, GFP fluorescence, 18 h; cells stimulated by added recombinant TGF-beta | Potency, µM (highest dose often 46.1 µM), inactives show top-dose activity, negative = inhibition, most hits filed as inhibitors | 1,600 tested, 3% active | AID 720537; note: nearly all actives have a fitted effect of over 70% in size
# Starred values were filed as active, the others as inactive; i = inactive; ? = inconclusive; · = no result given; [ ] = remark or other dose. Calls come from the whole dose curve; as a rule, active = well fitted curve in the direction sought with a large enough effect; inconclusive = small, poorly fitted or top-dose-only effect, or another doubt; inactive = no such curve, though single readings can be large; an effect the other way counts as inactive or inconclusive. Potency is the fitted concentration of half-maximal effect.
SMILES,HepG2 tox-1,ATXN2 expr inh,A549 tox,TGFb SMAD3 inh,S2 tox,Nrf2 block,TGFb CAGA inh,HepG2 tox-2,TGFb CCL64 inh,TGFb COP inh
Nc1nonc1C(=O)NCCNC(=O)c1ccc(Cl)c(Cl)c1,-6%,-2%,0%,-4%,i,?,·,·,·,·
O=C(CNc1ccc(Cl)c(C(F)(F)F)c1)N1CCN(S(=O)(=O)c2ccccc2)CC1,-8%,-6%,-3%,13µM*,i,-16%,12µM*,-3%,-25%,-10%
CC(C)C[C@@H](CN1CCCC1CN1C(=S)NC[C@@H]1Cc1ccc(O)cc1)N1C[C@H](Cc2ccccc2)N(CC2CCCCCC2)C1=S (some centres undefined),-7%,-28%,-17%,16µM*,?,-7%,10µM*,?,2.1µM*,31%
CN1C(=S)N(c2cccnc2)C(=O)/C1=C\c1ccc(N(C)C)cc1,-80%,?,-19%,?,·,-5%,·,·,·,·
COc1ccc(/C=C/C(=O)Nc2ccc3nc(N4CCC(C)CC4)cc(C)c3c2)cc1,-32%,-20%,-10%,4%,i,10%[9.27 µM],·,·,·,·
O=C(Nc1cccc2cccnc12)c1csc([C@@H]2O[C@H](CO)[C@H](O)[C@H](O)[C@H]2O)n1,-7%,-1%,·,18%,i,·,·,·,·,·
COc1cccc(C2c3cc4c(cc3OC(NNC(N)=O)C2C)OCO4)c1O (centres undefined),3%,10%,-5%,10µM*,?,8%,8.2µM*,-19%,?,-15%
Cc1nn2c(NCc3ccccn3)c3c(nc2c1-c1ccccc1)CCC3,-30%,?,-19%,11µM*,?,?,?,?,?,25%
Cc1cc(C)c(-c2csc(Cc3nc(-c4cc5ccccc5oc4=O)cs3)n2)cc1C,-15%,-21%,1%,-13%,i,?,·,·,·,·
Cc1nc2ccc(S(=O)(=O)NCC(=O)Nc3cccc(F)c3)cc2s1,-2%,·,0%,?,i,?,-8%,6%,-9%,-1%
COc1ccc(C)cc1N=Nc1ccc(O)c2ncccc12,-34%,·,?,7.1µM*,i,?,6.5µM*,-16%,2.3µM*,8%
COc1ccc(-n2c(=O)c3sc4ccccc4c3n(CC(=O)Nc3ccccc3F)c2=O)cc1,-3%,0%,-3%,-12%,i,-2%,·,·,·,·
O=S(=O)(Nc1cc(Sc2cccc3cccnc23)c(O)c2ccccc12)c1ccc(F)cc1,1.1µM*,?,?,0.79µM*,4µM*,?,12µM*,15µM*,2.6µM*,31%
Cc1ccsc1/C=N/NC(=O)c1cc(-c2ccncc2)nc2ccccc12,-14%,-8%,-10%,?,i,30%,-71%,-27%,6.5µM*,-16%
CSc1ccc(CN2CCC(C)(Oc3ccc(F)cc3)C2)cc1 (centres undefined),-40%,-10%,·,8%,i,·,·,·,·,·
CN(CCc1ccccc1)C(=O)c1cccc(NC(=O)Cc2cccc([N+](=O)[O-])c2)c1,-18%,-28%,-13%,7.1µM*,?,?,?,-23%,-2%,16%
Cn1cnc([N+](=O)[O-])c1S(=O)(=O)c1cccc(Cl)c1,-107%,?,-8%,?,·,-17%,·,·,·,·
COc1cc(CN2CCc3ccccc3C2)ccc1O,-133%,·,-10%,4.5µM*,18µM*,7.3µM*,7.3µM*,15µM*,2.9µM*,-27%
O=C(c1cc(-n2cnnc2)ccc1Cl)N1CCN(c2nc(-c3ccccc3)cs2)CC1,-5%,?,?,11µM*,i,·,8.2µM*,-30%,?,12%
O=C(NC(c1ccc(Cl)cc1)c1cnccn1)C1CCN(CCOc2ccc(F)cc2)CC1 (centres undefined),-37%,-14%,·,-2%,i,·,·,·,·,·
